Test results as given in PubChem BioAssay AID1159580 (chemical genetic matrix, 2015).
Hit rate of the full screen: of about 5,500 compounds, about 2,000 (36%) were called active. Inconclusive results (about 18%) are left out. Cut-off read from the data, not from the text of the source: active = normalized growth mostly below about 0.91 (no sharp cut-off); inconclusive = no clear call, values can overlap the other calls; inactive = mostly above about 0.92. This is one part of the list.

Test: chemical genetic growth profiling, strain panel (AID 1159580);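 note: tested at 20 µM; growth read once vehicle control cultures reached saturation at 30 °C; 1 = growth at the plate median or of vehicle wells; lower values mean less growth of the strain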
Settings: S. cerevisiae deletion strains, growth OD

Measured: normalized growth

O=C1c2ccc(O)c(O)c2C(=O)c2c(O)ccc(O)c21
inactive: locus YBR021W, strain FUR4, hits give low values 1.01 | locus YBR229C, strain ROT2, hits give low values 1.01 | locus YCL029C, strain bik1, hits give low values 1 | locus YDL035C, strain GPR1, hits give low values 1.03 | locus YDL074C, strain BRE1, hits give low values 1 | locus YDL101C, strain DUN1, hits give low values 1.01 | locus YDL185W, strain tfp1, hits give low values 1.01 | locus YDL192W, strain arf1, hits give low values 0.99 | locus YDR101C, strain arx1, hits give low values 1.01 | locus YDR162C, strain NBP2, hits give low values 1.03 | locus YDR195W, strain ref2 0.873 | locus YDR318W, strain mcm21, hits give low values 0.992 | locus YDR388W, hits give low values 0.997 | locus YDR502C, strain sam2, hits give low values 0.991 | locus YEL061C, strain CIN8, hits give low values 1 | locus YER110C, hits give low values 0.991 | locus YER155C, strain BEM2, hits give low values 1 | locus YER167W, strain BCK2, hits give low values 1.02 | locus YGL078C, strain dbp3, hits give low values 0.982 | locus YGL086W, strain mad1, hits give low values 0.989 | locus YGL248W, strain PDE1, hits give low values 1 | locus YGR078C, strain PAC10, hits give low values 1.01 | locus YGR135W, strain pre9, hits give low values 0.991 | locus YGR252W, strain gcn5, hits give low values 0.977 | locus YHR013C, strain ard1, hits give low values 0.953 | locus YHR030C, strain SLT2, hits give low values 1.01 | locus YHR079C, strain IRE1 (second series), hits give low values 0.991 | locus YHR094C, strain hxt1, hits give low values 0.995 | locus YHR129C, strain ARP1, hits give low values 1.01 | locus YHR200W, strain rpn10, hits give low values 0.998 | locus YIL066C, strain RNR3, hits give low values 1.03 | locus YIL073C, strain SPO22, hits give low values 1.01 | locus YIL125W, strain kgd1, hits give low values 0.992 | locus YIR030C, strain dcg1, hits give low values 0.988 | locus YJL095W, strain BCK1, hits give low values 0.998 | locus YJL134W, strain LCB3, hits give low values 1.01 | locus YJL168C, strain set2, hits give low values 0.988 | locus YJL187C, strain SWE1 (second series), hits give low values 1.01 | locus YJR043C, strain POL32, hits give low values 1.03 | locus YKL009W, strain mrt4, hits give low values 0.978 | locus YKL068W, hits give low values 0.992 | locus YKL085W, strain MDH1 (second series), hits give low values 0.99 | locus YKL085W, strain MDH1, hits give low values 0.99 | locus YKL190W, strain CNB1, hits give low values 1.01 | locus YKR001C, strain vps1, hits give low values 0.985 | locus YLR039C, strain RIC1, hits give low values 1.03 | locus YLR058C, strain SHM2, hits give low values 1.01 | locus YLR102C, strain apc9, hits give low values 0.991 | locus YLR262C, strain YPT6, hits give low values 1.09 | locus YLR268W, strain sec22, hits give low values 1.01 | locus YLR330W, strain CHS5, hits give low values 1.01 | locus YLR342W, strain FKS1 (second series), hits give low values 1.02 | locus YLR371W, strain rom2, hits give low values 0.986 | locus YLR418C, strain cdc73, hits give low values 0.978 | locus YML016C, strain PPZ1, hits give low values 1.01 | locus YML032C, strain rad52, hits give low values 1.01 | locus YML124C, strain tub3, hits give low values 0.988 | locus YMR078C, strain ctf18, hits give low values 0.996 | locus YMR223W, strain ubp8, hits give low values 0.998 | locus YMR307W, strain GAS1, hits give low values 1.07 | locus YNL067W, strain RPL9B, hits give low values 0.997 | locus YNL128W, strain TEP1, hits give low values 1.01 | locus YNL153C, strain GIM3, hits give low values 0.998 | locus YNL233W, strain BNI4, hits give low values 1.01 | locus YNL250W, strain rad50, hits give low values 0.998 | locus YNL271C, strain bni1, hits give low values 0.994 | locus YNL298W, strain CLA4, hits give low values 0.994 | locus YNL307C, strain MCK1, hits give low values 0.994 | locus YNR052C, strain pop2, hits give low values 0.993 | locus YOL012C, strain htz1 0.902 | locus YOL147C, strain pex11, hits give low values 0.998 | locus YOR061W, strain CKA2, hits give low values 1.02 | locus YOR069W, strain VPS5, hits give low values 1.01 | locus YOR136W, strain idh2, hits give low values 1.02 | locus YOR144C, strain elg1, hits give low values 0.991 | locus YOR184W, strain ser1, hits give low values 0.995 | locus YOR316C, strain cot1, hits give low values 0.996 | locus YPL241C, strain CIN2, hits give low values 1.01 | locus YPR119W, strain clb2, hits give low values 0.989 | locus YPR141C, strain kar3, hits give low values 0.991 | locus YPR163C, strain tif3, hits give low values 1.01 | locus YPR167C, strain met16, hits give low values 0.989 | strain wtn01, hits give low values 1.01
active: locus YAL021C, strain ccr4, hits give low values 0.241 | locus YAL026C, strain drs2, hits give low values 0.376 | locus YAL030W, strain snc1, hits give low values 0.69 | locus YBL061C, strain skt5, hits give low values 0.548 | locus YBR009C, strain hhf1, hits give low values 0.667 | locus YBR023C, strain chs3, hits give low values 0.479 | locus YBR171W, strain sec66, hits give low values 0.753 | locus YBR231C, strain swc5, hits give low values 0.479 | locus YBR279W, strain paf1, hits give low values 0.838 | locus YCL011C, strain gbp2, hits give low values 0.67 | locus YCL016C, strain dcc1, hits give low values 0.695 | locus YCL069W, strain vba3, hits give low values 0.751 | locus YCR088W, strain abp1, hits give low values 0.781 | locus YDL005C, strain med2, hits give low values 0.879 | locus YDL040C, strain nat1, hits give low values 0.795 | locus YDR001C, strain nth1, hits give low values 0.787 | locus YDR069C, strain doa4, hits give low values 0.399 | locus YDR137W, strain rgp1, hits give low values 0.255 | locus YDR159W, strain sac3, hits give low values 0.789 | locus YDR297W, strain sur2, hits give low values 0.697 | locus YDR334W, strain swr1, hits give low values 0.424 | locus YDR335W, strain msn5, hits give low values 0.737 | locus YDR392W, strain spt3, hits give low values 0.567 | locus YEL003W, strain gim4, hits give low values 0.675 | locus YEL037C, strain rad23, hits give low values 0.734 | locus YEL061C, strain CIN8 (second series), hits give low values 0.814 | locus YER015W, strain faa2, hits give low values 0.493 | locus YER016W, strain bim1, hits give low values 0.705 | locus YER111C, strain swi4, hits give low values 0.708 | locus YER155C, strain BEM2 (second series), hits give low values 0.696 | locus YFR010W, strain ubp6, hits give low values 0.539 | locus YGL167C, strain pmr1, hits give low values 0.814 | locus YGL173C, strain kem1, hits give low values 0.286 | locus YGL227W, strain vid30, hits give low values 0.83 | locus YGL240W, strain doc1, hits give low values 0.667 | locus YGL253W, strain hxk2, hits give low values 0.638 | locus YHR027C, strain rpn1, hits give low values 0.401 | locus YHR142W, strain chs7, hits give low values 0.451 | locus YJL092W, strain hpr5, hits give low values 0.774 | locus YJL095W, strain BCK1 (second series), hits give low values 0.236 | locus YJL115W, strain asf1, hits give low values 0.816 | locus YJL129C, strain trk1, hits give low values 0.52 | locus YJL154C, strain vps35, hits give low values 0.782 | locus YJL164C, strain tpk1, hits give low values 0.545 | locus YJL166W, strain qcr8, hits give low values 0.596 | locus YKL160W, strain elf1, hits give low values 0.869 | locus YKR026C, strain gcn3, hits give low values 0.81 | locus YKR091W, strain srl3, hits give low values 0.757 | locus YLL001W, strain dnm1, hits give low values 0.722 | locus YLL026W, hits give low values 0.758 | locus YLL041C, strain sdh2, hits give low values 0.765 | locus YLR027C, strain aat2, hits give low values 0.751 | locus YLR221C, strain rsa3, hits give low values 0.668 | locus YLR258W, strain gsy2, hits give low values 0.685 | locus YLR262C, strain YPT6 (second series), hits give low values 0.185 | locus YLR320W, strain mms22, hits give low values 0.515 | locus YLR342W, strain FKS1, hits give low values 0.532 | locus YLR357W, strain rsc2, hits give low values 0.563 | locus YLR370C, strain arc18, hits give low values 0.577 | locus YLR384C, strain iki3, hits give low values 0.731 | locus YML120C, strain ndi1, hits give low values 0.768 | locus YMR058W, strain fet3, hits give low values 0.459 | locus YMR125W, strain sto1, hits give low values 0.803 | locus YMR129W, hits give low values 0.756 | locus YMR205C, strain PFK2, hits give low values 0.522 | locus YMR231W, strain pep5, hits give low values 0.641 | locus YNL071W, strain lat1, hits give low values 0.748 | locus YNL209W, strain ssb2, hits give low values 0.29 | locus YNL248C, strain rpa49, hits give low values 0.66 | locus YNL322C, strain KRE1 (second series), hits give low values 0.812 | locus YNR049C, strain mso1, hits give low values 0.785 | locus YOR001W, strain rrp6, hits give low values 0.683 | locus YOR070C, strain gyp1, hits give low values 0.71 | locus YOR080W, strain dia2, hits give low values 0.759 | locus YOR083W, strain WHI5, hits give low values 0.57 | locus YOR106W, strain vam3, hits give low values 0.307 | locus YOR265W, strain rbl2, hits give low values 0.683 | locus YOR270C, strain vph1, hits give low values 0.387 | locus YOR290C, strain snf2, hits give low values 0.578 | locus YPL051W, strain arl3, hits give low values 0.416 | locus YPL078C, strain atp4, hits give low values 0.76 | locus YPL106C, strain sse1, hits give low values 0.536 | locus YPL240C, strain hsp82, hits give low values 0.74
